Laboratory results published in publication PMC8384837, “Expanding the binding specificity for RNA recognition by a PUF domain”.

biological target: PUM1 PUF domain R5-HRM (Homo sapiens, UniProt Q14671 828-1176, C1007H;Q1011M); test: yeast three-hybrid, YBZ-1, SC-Leu-His + 0.5 mM 3-AT, 4 days; conditions: tags: N-Gal4 AD-HA kept; label: inside an RPR1-promoter hybrid RNA with tandem MS2 sites; ssRNA
Procedure, shortened: (§1)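 Each repeat of the Pumilio-1 PUF domain was randomized at its three base-contacting residues, and these libraries were co-expressed from a centromeric plasmid with matching RNA elements in strain YBZ-1. After four days on SC-Leu (input) or SC-Leu-His + 0.5 mM 3-AT (selection), the repeat regions were PCR-amplified and Illumina-sequenced. The interaction score compares variant frequency between input and selection as a log change, computed in log2 with a pseudocount of 1 for absent variants.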

Sequence of PUM1 PUF domain R5-HRM (Q14671 828-1176 C1007H/Q1011M): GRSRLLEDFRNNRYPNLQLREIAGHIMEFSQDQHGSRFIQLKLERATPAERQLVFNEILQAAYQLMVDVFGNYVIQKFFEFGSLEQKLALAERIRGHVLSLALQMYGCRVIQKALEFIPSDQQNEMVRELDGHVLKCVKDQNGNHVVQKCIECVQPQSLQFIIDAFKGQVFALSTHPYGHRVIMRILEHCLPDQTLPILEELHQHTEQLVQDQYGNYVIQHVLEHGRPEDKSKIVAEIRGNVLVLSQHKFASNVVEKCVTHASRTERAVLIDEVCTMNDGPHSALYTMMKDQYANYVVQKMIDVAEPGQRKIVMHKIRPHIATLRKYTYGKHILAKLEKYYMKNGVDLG

Sequence | binding signal
GGCUAGAACUAGUGGAUCCCCCGGCGCCCGGCGGCUCGAGCCCGGGUAAGUGUAAAUAGUCUGCAUGCCGCCGGGCGCCAUGCCUGCAGGUCGACUCUAGAAAACAUG | 1.49 log2 enrichment (interaction score)
GGCUAGAACUAGUGGAUCCCCCGGCGCCCGGCGGCUCGAGCCCGGGUAAGUGUUAAUAGUCUGCAUGCCGCCGGGCGCCAUGCCUGCAGGUCGACUCUAGAAAACAUG | 4.33 log2 enrichment (interaction score)
GGCUAGAACUAGUGGAUCCCCCGGCGCCCGGCGGCUCGAGCCCGGGUAAGUGUCAAUAGUCUGCAUGCCGCCGGGCGCCAUGCCUGCAGGUCGACUCUAGAAAACAUG | 1.79 log2 enrichment (interaction score)

biological target: PUM1 PUF domain R8-MWR (Homo sapiens, UniProt Q14671 828-1176, N1122M;Y1123W;Q1126R); test: as above; conditions: tags: N-Gal4 AD-HA kept; label: inside an RPR1-promoter hybrid RNA with tandem MS2 sites; ssRNA
Procedure, shortened: as §1

Sequence of PUM1 PUF domain R8-MWR (Q14671 828-1176 N1122M/Y1123W/Q1126R): as the sequence (Q14671 828-1176 C1007H/Q1011M) above, with H180C, M184Q, N295M, Y296W, Q299R counted along it

Sequence | binding signal
GGCUAGAACUAGUGGAUCCCCCGGCGCCCGGCGGCUCGAGCCCGGGUAAGUGUAAAUAGUCUGCAUGCCGCCGGGCGCCAUGCCUGCAGGUCGACUCUAGAAAACAUG | 4.37 log2 enrichment (interaction score)
GGCUAGAACUAGUGGAUCCCCCGGCGCCCGGCGGCUCGAGCCCGGGUAAGCGUAAAUAGUCUGCAUGCCGCCGGGCGCCAUGCCUGCAGGUCGACUCUAGAAAACAUG | 4.99 log2 enrichment (interaction score)
GGCUAGAACUAGUGGAUCCCCCGGCGCCCGGCGGCUCGAGCCCGGGUAAGGGUAAAUAGUCUGCAUGCCGCCGGGCGCCAUGCCUGCAGGUCGACUCUAGAAAACAUG | 2.37 log2 enrichment (interaction score)

biological target: PUM1 PUF domain R3-RTR (Homo sapiens, UniProt Q14671 828-1176, C935R;R936T;Q939R); test: as above; conditions: tags: N-Gal4 AD-HA kept; label: inside an RPR1-promoter hybrid RNA with tandem MS2 sites; ssRNA
Procedure, shortened: as §1

Sequence of PUM1 PUF domain R3-RTR (Q14671 828-1176 C935R/R936T/Q939R): as the sequence (Q14671 828-1176 C1007H/Q1011M) above, with C108R, R109T, Q112R, H180C, M184Q counted along it

Sequence | binding signal
GGCUAGAACUAGUGGAUCCCCCGGCGCCCGGCGGCUCGAGCCCGGGUAAGUGUAAGUAGUCUGCAUGCCGCCGGGCGCCAUGCCUGCAGGUCGACUCUAGAAAACAUG | 1.03 log2 enrichment (interaction score)
GGCUAGAACUAGUGGAUCCCCCGGCGCCCGGCGGCUCGAGCCCGGGUAAGUGUAAAUAGUCUGCAUGCCGCCGGGCGCCAUGCCUGCAGGUCGACUCUAGAAAACAUG | 0.19 log2 enrichment (interaction score)
GGCUAGAACUAGUGGAUCCCCCGGCGCCCGGCGGCUCGAGCCCGGGUAAGUGUAAUUAGUCUGCAUGCCGCCGGGCGCCAUGCCUGCAGGUCGACUCUAGAAAACAUG | 4.46 log2 enrichment (interaction score)

biological target: PUM1 PUF domain R4-AMV (Homo sapiens, UniProt Q14671 828-1176, N971A;H972M;Q975V); test: as above; conditions: tags: N-Gal4 AD-HA kept; label: inside an RPR1-promoter hybrid RNA with tandem MS2 sites; ssRNA
Procedure, shortened: as §1

Sequence of PUM1 PUF domain R4-AMV (Q14671 828-1176 N971A/H972M/Q975V): as the sequence (Q14671 828-1176 C1007H/Q1011M) above, with N144A, H145M, Q148V, H180C, M184Q counted along it

Sequence | binding signal
GGCUAGAACUAGUGGAUCCCCCGGCGCCCGGCGGCUCGAGCCCGGGUAAGUGUAAAUAGUCUGCAUGCCGCCGGGCGCCAUGCCUGCAGGUCGACUCUAGAAAACAUG | 3.03 log2 enrichment (interaction score)
GGCUAGAACUAGUGGAUCCCCCGGCGCCCGGCGGCUCGAGCCCGGGUAAGUGUAUAUAGUCUGCAUGCCGCCGGGCGCCAUGCCUGCAGGUCGACUCUAGAAAACAUG | 1.51 log2 enrichment (interaction score)
GGCUAGAACUAGUGGAUCCCCCGGCGCCCGGCGGCUCGAGCCCGGGUAAGUGUACAUAGUCUGCAUGCCGCCGGGCGCCAUGCCUGCAGGUCGACUCUAGAAAACAUG | 1.83 log2 enrichment (interaction score)
